Assay results from PubChem BioAssay (NCI).
This is part of a sample that, as a whole, favours compounds with a hit. Of some 83,000 tested, about 20% had one in any assay.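 The endpoint reported here, percent growth, reads 100 for growth as untreated, 0 for no net growth and -100 for all cells dead.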 The source made the active and inactive calls. How the source made its calls: active means growth percent below 10; inactive means the rest.

How the values were obtained:
Assay in all cases: NCI-60 one-dose screen, 48 h (100 = growth as untreated, 0 = no growth, -100 = all killed)
Details in all cases: 10 µM
SK-MEL-2 melanoma = system: SK-MEL-2 melanoma
EKVX NSCLC = system: EKVX NSCLC
SN12C renal = system: SN12C renal
UO-31 renal = system: UO-31 renal
TK-10 renal = system: TK-10 renal
ACHN renal = system: ACHN renal
CAKI-1 renal = system: CAKI-1 renal
A498 renal = system: A498 renal
MOLT-4 leukemia = system: MOLT-4 leukemia
CCRF-CEM leukemia = system: CCRF-CEM leukemia

Measured: growth

COc1ccc(C(c2ccc(OCCN(C)C)cc2)c2cc3ccccc3c3ccccc23)cc1 (stereo not given)
inactive: SK-MEL-2 melanoma 86.4% | EKVX NSCLC 56.6% | SN12C renal 64.4% | UO-31 renal 72.2% | TK-10 renal 88% | ACHN renal 21.6% | CAKI-1 renal 76.5% | A498 renal 101%
active: MOLT-4 leukemia 5.83%

Oc1ccc(-c2[nH]c3ccccc3c2-c2nc3ccccc3o2)cc1
inactive: SK-MEL-2 melanoma 66.9% | EKVX NSCLC 83% | SN12C renal 84.2% | UO-31 renal 40.9% | TK-10 renal 84.8% | ACHN renal 51.6% | CAKI-1 renal 64% | A498 renal 81.4% | MOLT-4 leukemia 58.9%

CCC(C)[C@H](NC(C)=O)C(=O)N[C@@H](CCCNC(=N)N)C(=O)N[C@@H](CCCCN)C(=O)N[C@@H](CC1CCC(O)CC1)C(=O)NC(C(=O)N[C@@H](CCSC)C(=O)N[C@@H](CCCNC(=N)N)C(=O)N[C@@]1(C)CCC/C=C\CCC[C@@](C)(C(=O)NC(C(=O)N[C@@H](CCC(=O)O)C(=O)N[C@@H](CC(C)C)C(=O)N[C@H](C(=O)N[C@@H](CCC(=O)O)C(N)=O)C(C)C)[C@@H](C)O)NC(=O)[C@H](CCC(N)=O)NC(=O)[C@H](CC(C)C)NC(=O)[C@H](CC(C)C)NC1=O)[C@@H](C)O (stereo not given in full)
inactive: SK-MEL-2 melanoma 100% | EKVX NSCLC 99.5% | SN12C renal 93.2% | UO-31 renal 106% | TK-10 renal 96.4% | ACHN renal 106% | CAKI-1 renal 99.4% | A498 renal 120% | MOLT-4 leukemia 97.3%

CC[C@@H](C(=O)[C@H](C)[C@H](O)[C@@H](C)[C@H]1O[C@H]([C@@H](CC)C(=O)O)CC[C@H]1C)C1O[C@]2(C=C[C@@H](O)[C@]3(CC[C@@](C)([C@H]4CC[C@](O)(CC)[C@H](C)O4)O3)O2)[C@H](C)C[C@@H]1C (stereo not given in full)
active: A498 renal -69.6%
inactive: SK-MEL-2 melanoma 13.7% | EKVX NSCLC 31.3% | SN12C renal 11.8% | UO-31 renal 34.5% | TK-10 renal 56.5% | ACHN renal 31.2% | CAKI-1 renal 22.2% | MOLT-4 leukemia 17.3%

CNC(=O)c1cn2c3c(c(N4CCN(C)CC4)c(F)cc3c1=O)OC[C@@H]2C
inactive: SK-MEL-2 melanoma 95.4% | EKVX NSCLC 93.5% | SN12C renal 104% | UO-31 renal 92.3% | TK-10 renal 90.6% | ACHN renal 111% | CAKI-1 renal 94.7% | A498 renal 92.8% | MOLT-4 leukemia 101%

Cc1c(O)c(=O)ccn1C1CCC(CC2CCC(n3ccc(=O)c(O)c3C)CC2)CC1 (stereo not given)
inactive: SK-MEL-2 melanoma 66.8% | EKVX NSCLC 10.2% | SN12C renal 41.5% | UO-31 renal 38.6% | TK-10 renal 50.1% | ACHN renal 35.7% | CAKI-1 renal 25.2% | A498 renal 50.9% | MOLT-4 leukemia 25.7%

O=C(CCc1nnc2sc(-c3cc(O)c(O)c(O)c3)nn12)c1nc2ccccc2[nH]1
inactive: SK-MEL-2 melanoma 111% | EKVX NSCLC 96.7% | SN12C renal 107% | UO-31 renal 83.2% | TK-10 renal 117% | ACHN renal 106% | CAKI-1 renal 100% | A498 renal 75.2% | MOLT-4 leukemia 92.3%

Cc1cc(CSc2ccccc2C(=O)N2CC=C(c3ccccc3)CC2)on1
inactive: SK-MEL-2 melanoma 94.1% | EKVX NSCLC 90.7% | SN12C renal 105% | UO-31 renal 88.1% | TK-10 renal 96.9% | ACHN renal 91.6% | CAKI-1 renal 86.3% | A498 renal 98.4% | MOLT-4 leukemia 91.6%

O=C1c2ccccc2C(=O)N1CCCCNc1ccccc1
inactive: SK-MEL-2 melanoma 121% | EKVX NSCLC 127% | SN12C renal 50.4% | UO-31 renal 61.7% | TK-10 renal 117% | ACHN renal 104% | CAKI-1 renal 101% | A498 renal 70.2% | CCRF-CEM leukemia 21.3% | MOLT-4 leukemia 49.7%

O=C(Nc1ccc(OS(=O)(=O)c2ccccc2)cc1)C1CCCCC1
inactive: SK-MEL-2 melanoma 88.4% | EKVX NSCLC 84.3% | SN12C renal 96.4% | UO-31 renal 96.7% | TK-10 renal 97.4% | ACHN renal 104% | CAKI-1 renal 93.1% | A498 renal 105% | MOLT-4 leukemia 74%

CC(C)(C)OC(=O)CN1CCc2c(sc3ncnc(N/N=C/c4cccc5ccccc45)c23)C1
inactive: SK-MEL-2 melanoma 71.1% | SN12C renal 48.4% | TK-10 renal 50.5% | ACHN renal 15.7% | CAKI-1 renal 35.1% | A498 renal 52.4%
active: EKVX NSCLC 2.48% | UO-31 renal 3.34% | MOLT-4 leukemia 9.27%

O=C(CCCSc1nc(-c2ccc(Cl)cc2)cc(-c2ccc(Cl)cc2)n1)NO
active: EKVX NSCLC -19.7% | SN12C renal 4.81% | UO-31 renal -34.9% | ACHN renal 2.26% | CAKI-1 renal 2.08% | A498 renal -3% | MOLT-4 leukemia 4.91%
inactive: SK-MEL-2 melanoma 20.8% | TK-10 renal 24.3%

CNC(=O)c1cn(C2CC2)c2cc(N3CCN(C(=O)c4cc(OC)c(OC)c(OC)c4)CC3)c(F)cc2c1=O
inactive: SK-MEL-2 melanoma 94.8% | EKVX NSCLC 91.2% | SN12C renal 101% | UO-31 renal 79% | TK-10 renal 92.1% | ACHN renal 99.4% | CAKI-1 renal 90.9% | A498 renal 88.4% | MOLT-4 leukemia 99.7%

CC[C@@H](C(=O)[C@H](C)[C@H](O)[C@@H](C)[C@H]1O[C@H]([C@@H](CC)C(=O)N(CC)CC)CC[C@H]1C)C1O[C@]2(C=C[C@@H](O)[C@]3(CC[C@@](C)([C@H]4CC[C@](O)(CC)[C@H](C)O4)O3)O2)[C@H](C)C[C@@H]1C (stereo not given in full)
inactive: SN12C renal 17.4% | TK-10 renal 24.3% | A498 renal 13.8% | MOLT-4 leukemia 28.9%
active: SK-MEL-2 melanoma 0.113% | EKVX NSCLC 1.82% | UO-31 renal -5.88% | ACHN renal 5.95% | CAKI-1 renal 8.82%

CC(=O)N[C@H](C(=O)N[C@@H](CCCNC(=N)N)C(=O)N[C@@H](CCCCN)C(=O)N[C@@H](CCCNC(=N)N)C(=O)NC(C(=O)N[C@@H](CC(C)C)C(=O)N[C@@H](CCCNC(=N)N)C(=O)N[C@@]1(C)CCC/C=C\CCC[C@@](C)(C(=O)N[C@@H](CCCNC(=N)N)C(=O)N[C@@H](CCC(=O)O)C(=O)N[C@@H](CC(C)C)C(=O)N[C@H](C(=O)N[C@@H](CCC(=O)O)C(N)=O)C(C)C)NC(=O)[C@H](CCC(N)=O)NC(=O)[C@H](CC(C)C)NC(=O)[C@H](CC(C)C)NC1=O)[C@@H](C)O)C(C)C (stereo not given in full)
inactive: UO-31 renal 78.5% | ACHN renal 41.2% | CAKI-1 renal 32.3% | A498 renal 26.9% | MOLT-4 leukemia 32.7%
active: SK-MEL-2 melanoma -6.77% | EKVX NSCLC 0.7% | SN12C renal -52% | TK-10 renal -37.3%

N#Cc1c(-c2ccc(Cl)cc2)csc1NC(=O)Nc1ccc(Cl)c(C(F)(F)F)c1
inactive: EKVX NSCLC 11.9% | SN12C renal 14.4% | UO-31 renal 28.2% | TK-10 renal 10.3% | CAKI-1 renal 13.5% | A498 renal 35.6%
active: SK-MEL-2 melanoma 5.43% | ACHN renal 3.38% | MOLT-4 leukemia 1.45%

COc1ccc(-c2cc(-c3ccc(Cl)cc3)nc(SCCCC(=O)NO)n2)cc1
inactive: TK-10 renal 13.8%
active: SK-MEL-2 melanoma 0.495% | EKVX NSCLC -19.2% | SN12C renal 2.49% | UO-31 renal -40.9% | ACHN renal 2.98% | CAKI-1 renal -0.0585% | A498 renal -19% | MOLT-4 leukemia 9.27%

Cc1[nH]c2ccccc2c1/C=N/Nc1ncnc2sc3c(c12)CCN(CC(=O)OC(C)(C)C)C3
inactive: SK-MEL-2 melanoma 92.6% | EKVX NSCLC 134% | SN12C renal 85.3% | UO-31 renal 65.5% | TK-10 renal 101% | ACHN renal 54.2% | CAKI-1 renal 47.2% | A498 renal 51.8% | MOLT-4 leukemia 46.5%

COc1cc(C(=O)/C(C)=C/c2c[nH]c3ccccc23)cc(OC)c1OC
inactive: SK-MEL-2 melanoma 28.7% | EKVX NSCLC 33.5% | SN12C renal 26.3% | UO-31 renal 48.8% | TK-10 renal 62.3% | ACHN renal 28.1% | CAKI-1 renal 34.1% | A498 renal 24.8% | MOLT-4 leukemia 17.5%

C[C@@H](C[C@H](CCO)c1ccccc1)c1ccc2ccccc2c1
inactive: CAKI-1 renal 10.5%
active: SK-MEL-2 melanoma -0.232% | EKVX NSCLC -44% | SN12C renal -80.8% | UO-31 renal -86% | TK-10 renal -6.8% | ACHN renal -91.3% | A498 renal -0.126% | MOLT-4 leukemia -54.2%

COc1cc(-c2csc(NC(=O)Nc3cc(C(F)(F)F)cc(C(F)(F)F)c3)n2)cc(OC)c1OC
inactive: CAKI-1 renal 10.4% | A498 renal 10.1% | MOLT-4 leukemia 17.4%
active: SK-MEL-2 melanoma 7.21% | EKVX NSCLC 4.59% | SN12C renal 7.93% | UO-31 renal 7.12% | TK-10 renal 9.24% | ACHN renal 4.33%

O=C(Nc1cc([N+](=O)[O-])c2[nH]c(=O)c3ccccc3c2c1)C(F)(F)F
inactive: SK-MEL-2 melanoma 106% | EKVX NSCLC 67.1% | SN12C renal 76.8% | UO-31 renal 54.5% | TK-10 renal 84% | ACHN renal 58.6% | CAKI-1 renal 89.1% | CCRF-CEM leukemia 72.8% | MOLT-4 leukemia 55.2%

COc1ccc(-c2nn(-c3cccc(Cl)c3)cc2-c2cc(-c3cccs3)[nH]c(=S)n2)cc1
inactive: SK-MEL-2 melanoma 71.3% | EKVX NSCLC 44.6% | SN12C renal 61.1% | UO-31 renal 24.3% | TK-10 renal 66.7% | ACHN renal 48.4% | CAKI-1 renal 12.5% | CCRF-CEM leukemia 39.5% | MOLT-4 leukemia 21.9%

CCCCN(CCCC)C(=O)[C@H](CC)[C@@H]1CC[C@@H](C)[C@@H]([C@H](C)[C@@H](O)[C@@H](C)C(=O)[C@H](CC)C2O[C@]3(C=CC(=O)[C@]4(CC[C@@](C)([C@H]5CC[C@](O)(CC)[C@H](C)O5)O4)O3)[C@H](C)C[C@@H]2C)O1 (stereo not given in full)
inactive: SK-MEL-2 melanoma 26.2% | EKVX NSCLC 27.7% | SN12C renal 28.7% | UO-31 renal 13.4% | TK-10 renal 42.6% | ACHN renal 13.7% | CAKI-1 renal 21.6% | A498 renal 41% | MOLT-4 leukemia 39.4%

O=C(CCNC(=O)c1nc(-c2ccccc2)n(-c2ccc(Cl)cc2)n1)NO
inactive: SK-MEL-2 melanoma 91.7% | EKVX NSCLC 95.8% | SN12C renal 103% | UO-31 renal 88.3% | TK-10 renal 94.4% | ACHN renal 100% | CAKI-1 renal 97.3% | A498 renal 114% | MOLT-4 leukemia 98%

COc1ccc(C(=O)c2ccccc2CN2C(=O)c3ccccc3C2=O)cc1
inactive: SK-MEL-2 melanoma 103% | EKVX NSCLC 101% | SN12C renal 105% | UO-31 renal 75.1% | TK-10 renal 104% | ACHN renal 102% | CAKI-1 renal 102% | CCRF-CEM leukemia 91.5% | MOLT-4 leukemia 87%
